In PubChem BioAssay (Tox21):
Records with an inconclusive call do not appear. Calls of active or inactive are those of the source. Unless noted, the call rests on the fitted dose curve.

Assays:
[1] = qHTS assay to identify small molecule agonists of the sonic hedgehog signaling (Shh) pathway (AID 1259368);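 further: NIH/3T3-derived 3T3Gli1-Luc cells carrying a stable Gli1-driven firefly luciferase reporter; series mostly up to about 92 µM; nearly all actives have a fitted effect of over 15% in size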
Summary of the method: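 Cells of a mouse NIH/3T3 clone stably expressing luciferase under the Gli1 transcriptional response element are exposed to test chemicals for 24 hr at 37 C. Pathway activation is detected as a rise in luminescence.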

[2] = qHTS assay to identify small molecule antagonists of the sonic hedgehog signaling (Shh) pathway (AID 1259369); further: nearly all actives have a fitted effect of over 45% in size
Summary of the method: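 Cells are plated and held 4hr at 37 C, compounds (DMSO) are pinned in, conditioned medium is added to stimulate the pathway, and after 24hr luciferase reagent is added for 30min before luminescence is read.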

[3] = target: Estrogen receptor beta (Homo sapiens) (UniProt Q92731); assay: qHTS assay to identify small molecule agonists of the estrogen receptor beta (ER-beta) signaling pathway (AID 1259377; active means well fitted activation curve with a large enough effect in the signal ratio in the repeat runs, not every such curve was filed as active; the % refers to the signal ratio)
Sequence of Estrogen receptor beta (Homo sapiens) (Q92731 whole entry, looked up): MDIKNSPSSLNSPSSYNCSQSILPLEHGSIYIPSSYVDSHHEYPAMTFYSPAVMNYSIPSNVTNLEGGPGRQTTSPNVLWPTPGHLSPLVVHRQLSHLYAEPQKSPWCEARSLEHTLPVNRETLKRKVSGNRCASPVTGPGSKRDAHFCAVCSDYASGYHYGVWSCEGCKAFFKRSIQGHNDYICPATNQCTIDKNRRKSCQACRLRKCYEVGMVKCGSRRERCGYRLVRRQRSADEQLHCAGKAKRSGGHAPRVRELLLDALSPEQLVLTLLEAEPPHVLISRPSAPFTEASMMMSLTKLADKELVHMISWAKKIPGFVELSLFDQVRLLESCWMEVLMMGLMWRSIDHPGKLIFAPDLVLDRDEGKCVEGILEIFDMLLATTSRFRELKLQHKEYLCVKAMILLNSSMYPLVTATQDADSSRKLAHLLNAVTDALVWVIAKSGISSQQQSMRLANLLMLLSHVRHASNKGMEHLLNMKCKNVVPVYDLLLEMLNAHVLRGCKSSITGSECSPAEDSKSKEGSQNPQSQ
Summary of the method: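 Read-out: beta-lactamase FRET fluorescence. Cell line: ER-beta-UAS-bla HEK293T in 2% charcoal-stripped FBS. Exposure: 16 hr at 37C. Substrate step: 2 h at room temperature.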

[4] = qHTS assay to identify small molecule agonists of the estrogen receptor beta (ER-beta) signaling pathway - cell viability counter screen (AID 1259380; active means well fitted curve in the direction sought with a large enough effect in the repeat runs; an effect the other way counts as inactive or inconclusive; further: nearly all actives have a fitted effect of over 30% in size)
Summary of the method: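 Cytotoxicity is measured in parallel with the reporter screen: after 16 hr compound exposure at 37C and a 2 hr LiveBLAzer step, CellTiter-Glo is added to the same ER-beta-UAS-bla HEK293T wells and luminescence read after 30 min.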

[5] = qHTS assay to identify small molecule antagonists of the estrogen receptor beta (ER-beta) signaling pathway - cell viability counter screen (AID 1259382; active means well fitted curve in the direction sought with a large enough effect in the repeat runs; an effect the other way counts as inactive or inconclusive;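 further: HEK293T cells carrying ER-beta-UAS-bla reporter stimulated with estradiol; series mostly up to about 92 µM; nearly all actives have a fitted effect of over 55% in size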)
Summary of the method: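 Cytotoxicity counter screen multiplexed with the beta-lactamase antagonist assay: GripTite HEK293T ER-beta-bla cells were treated 16 hr with test chemicals in the presence of 1nM 17-beta-estradiol, and viability was measured by CellTiter-Glo.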

[6] = target: Estrogen receptor (Homo sapiens) (UniProt P03372); assay: qHTS assay to identify small molecule agonists of the estrogen receptor alpha (ER-alpha) signaling pathway in the presence of an antagonist (AID 1259383); further: top concentration of the series differs between compounds; nearly all actives have a fitted effect of over 15% in size
Sequence of Estrogen receptor (Homo sapiens) (P03372 whole entry, looked up): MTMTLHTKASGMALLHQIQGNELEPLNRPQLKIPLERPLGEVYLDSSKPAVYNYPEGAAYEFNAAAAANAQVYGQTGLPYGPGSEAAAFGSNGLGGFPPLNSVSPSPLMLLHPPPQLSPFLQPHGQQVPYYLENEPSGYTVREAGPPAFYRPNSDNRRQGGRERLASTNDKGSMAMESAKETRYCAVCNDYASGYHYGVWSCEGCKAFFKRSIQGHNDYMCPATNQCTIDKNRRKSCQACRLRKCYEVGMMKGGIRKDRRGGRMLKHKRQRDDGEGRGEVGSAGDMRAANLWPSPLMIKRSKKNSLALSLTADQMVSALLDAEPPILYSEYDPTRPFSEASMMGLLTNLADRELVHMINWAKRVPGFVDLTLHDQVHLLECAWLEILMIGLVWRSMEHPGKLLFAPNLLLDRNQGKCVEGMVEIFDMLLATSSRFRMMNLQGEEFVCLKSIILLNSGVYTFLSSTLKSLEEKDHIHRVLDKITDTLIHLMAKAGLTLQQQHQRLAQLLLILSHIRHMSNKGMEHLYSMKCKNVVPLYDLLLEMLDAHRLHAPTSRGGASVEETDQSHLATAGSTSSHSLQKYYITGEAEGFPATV
Summary of the method: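 Agonist-mode confirmation in the presence of the ER antagonist ICI-182,780 at 10.0nM final. Breast-derived VM7Luc4E2 reporter cells were exposed to compounds for 22hr, and ERE-driven luciferase was quantified by luminescence.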

[7] = qHTS assay to identify small molecule agonists or antagonists of the thyroid stimulating hormone receptor (TSHR) signaling pathway - wild type cell line counter screen (AID 1259384)
Summary of the method: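 Counter screen in untransfected Hek293: compounds (15-point titration, triplicate) plus phosphodiesterase inhibitor Ro20-1724 added after 18 h plating; 30 min RT. Intracellular cAMP via competitive d2/cryptate immunoassay, 1 h incubation.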

[8] = target: Estrogen receptor beta (Homo sapiens) (UniProt Q92731); assay: qHTS assay to identify small molecule antagonists of the estrogen receptor beta (ER-beta) signaling pathway (AID 1259378; active means well fitted inhibition curve with a large enough effect in the signal ratio in the repeat runs, not every such curve was filed as active; the % refers to the signal ratio)
Summary of the method: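 Antagonist mode: compounds added to beta-lactamase reporter HEK293T ER-beta-UAS cells stimulated with E2 (1nM final), 16 hr at 37C. LiveBLAzer B/G FRET substrate, 2 hours room temperature, fluorescence read-out.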

[9] = qHTS assay to identify small molecule agonists of the androgen receptor (AR) signaling pathway in the presence of an antagonist - cell viability counter screen (AID 1259379; active means well fitted curve in the direction sought with a large enough effect in the repeat runs; an effect the other way counts as inactive or inconclusive;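 further: MDA-kb2 human breast cancer cells carrying an MMTV luciferase reporter; series mostly up to about 92 µM; nearly all actives have a fitted effect of over 25% in size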)
Summary of the method: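 Cytotoxicity is assessed by CellTiter-Fluor in MDA-kb2 cells carrying an MMTV-driven luciferase reporter. Cells receive 3.0uM nilutamide plus compounds at 15 concentrations and incubate 16 hr at 37C without CO2 before fluorescence reading.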

[10] = target: Androgen receptor (Homo sapiens) (UniProt P10275); assay: qHTS assay to identify small molecule agonists of the androgen receptor (AR) signaling pathway in the presence of an antagonist (AID 1259381); further: nearly all actives have a fitted effect of over 15% in size
Sequence of Androgen receptor (Homo sapiens) (P10275 whole entry, looked up): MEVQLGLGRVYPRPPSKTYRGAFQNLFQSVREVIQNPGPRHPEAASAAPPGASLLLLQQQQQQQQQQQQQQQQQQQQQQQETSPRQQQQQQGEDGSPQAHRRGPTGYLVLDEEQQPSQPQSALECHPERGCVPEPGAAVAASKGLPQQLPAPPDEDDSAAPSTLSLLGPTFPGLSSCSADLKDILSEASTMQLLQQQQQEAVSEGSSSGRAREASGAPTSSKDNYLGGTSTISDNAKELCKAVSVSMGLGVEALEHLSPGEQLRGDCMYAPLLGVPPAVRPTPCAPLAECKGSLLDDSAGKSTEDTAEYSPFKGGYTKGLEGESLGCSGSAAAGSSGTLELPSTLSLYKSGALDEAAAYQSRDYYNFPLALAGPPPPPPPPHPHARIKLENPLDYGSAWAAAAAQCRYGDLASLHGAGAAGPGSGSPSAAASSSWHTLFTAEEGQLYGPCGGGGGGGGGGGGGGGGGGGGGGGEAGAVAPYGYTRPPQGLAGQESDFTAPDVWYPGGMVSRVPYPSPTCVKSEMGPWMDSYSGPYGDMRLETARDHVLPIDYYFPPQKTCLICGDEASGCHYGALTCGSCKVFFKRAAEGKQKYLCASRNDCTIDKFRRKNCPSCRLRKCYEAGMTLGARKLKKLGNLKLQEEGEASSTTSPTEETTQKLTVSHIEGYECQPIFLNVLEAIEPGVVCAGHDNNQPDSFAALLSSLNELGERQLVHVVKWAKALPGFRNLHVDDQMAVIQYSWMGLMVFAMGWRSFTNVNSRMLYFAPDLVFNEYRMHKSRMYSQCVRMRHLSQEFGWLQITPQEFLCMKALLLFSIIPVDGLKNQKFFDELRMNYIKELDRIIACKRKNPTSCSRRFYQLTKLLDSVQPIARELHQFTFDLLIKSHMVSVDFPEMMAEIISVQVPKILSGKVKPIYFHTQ
Summary of the method: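 Agonist-mode confirmation screen: human MDA-kb2 cells stably expressing luciferase under an MMTV promoter bearing AR and GR response elements, co-treated with 3.0uM nilutamide (final). Luminescence measured after 16hr compound incubation.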
On the % scale 0 is the no-effect control and ±100 the full control effect.

O=c1cc(CO)occ1O
inactive: outcome [1] | Potency [2] | outcome [3] | Potency [4] | Potency [5] | Potency [6] | outcome [7]

CC(=O)OCC(=O)[C@@]1(O)CC[C@H]2[C@@H]3CCC4=CC(=O)CC[C@]4(C)[C@H]3C(=O)C[C@@]21C
inactive: outcome [1] | Potency [2] | outcome [3] | outcome [8] | Potency [5] | Potency [6]

C=CCOCC(CC)(CO)COCC=C
inactive: outcome [1] | Potency [2] | outcome [3] | outcome [8] | Potency [5]

COC(=O)CCSCCC(=O)OC
inactive: outcome [1] | Potency [2] | outcome [8] | Potency [9] | Potency [5] | outcome [7]

CCSC(=O)N(CC(C)C)CC(C)C
inactive: outcome [1] | Potency [2] | outcome [3] | Potency [9] | Potency [4] | Potency [10] | Potency [5] | outcome [7]

CCn1nc(C(=O)O)c(=O)c2cc3c(cc21)OCO3
inactive: outcome [1] | Potency [2] | outcome [3] | outcome [8] | Potency [10] | Potency [5] | Potency [6] | outcome [7]

Nc1ccc(S(=O)(=O)Nc2ccnn2-c2ccccc2)cc1
inactive: activity change [1] -1.14% [at 18.9 µM] | Potency [2] | activity, negative = inhibition [8] 0.746% [at 19 µM] | activity change, negative = cytotoxicity [9] -0.249% [at 19 µM] | activity change, negative = cytotoxicity [4] 9.8% [at 19 µM] | activity change, negative = cytotoxicity [5] 5.67% [at 19 µM] | activation [6] -0.0289% [at 19 µM] | cAMP activity change [7] 3.46% [at 18.9 µM]

COc1ccc2c(c1)c(CC(=O)OCC(=O)O)c(C)n2C(=O)c1ccc(Cl)cc1
inactive: outcome [1] | Potency [2] | Potency [9] | Potency [4] | Potency [10] | Potency [5] | outcome [7]

CCOC(=O)CCC(C)=O
inactive: outcome [1] | Potency [2] | outcome [8] | Potency [9] | Potency [4] | Potency [5] | Potency [6]

CCCCCCCCS(=O)(=O)Cl
inactive: outcome [1] | Potency [2] | outcome [3] | Potency [9] | Potency [4] | Potency [5]

OCCCC1CCCCC1
inactive: outcome [1] | Potency [2] | outcome [3] | Potency [4] | Potency [5] | Potency [6] | outcome [7]

c1ccc(CC2=NCCN2)cc1
inactive: outcome [1] | Potency [2] | outcome [3] | Potency [4] | Potency [5] | outcome [7]

COc1c(N2C[C@@H]3CCCN[C@@H]3C2)c(F)cc2c(=O)c(C(=O)O)cn(C3CC3)c12
inactive: outcome [1] | Potency [2] | outcome [3] | Potency [9] | Potency [4] | Potency [5] | Potency [6]

CCOC(=O)CC(C)=O
inactive: outcome [1] | Potency [2] | Potency [9] | Potency [4] | Potency [5]

NS(=O)(=O)c1ccc(C(=O)O)cc1
inactive: outcome [1] | Potency [2] | outcome [3] | Potency [9] | Potency [4] | Potency [10] | Potency [5] | Potency [6] | outcome [7]

c1cnc(N2CCN(Cc3ccc4c(c3)OCO4)CC2)nc1
inactive: outcome [1] | Potency [2] | outcome [3] | outcome [8] | Potency [5] | Potency [6]

O=C(c1ccccc1)C1CCCCC1
inactive: outcome [1] | Potency [2] | Potency [9] | Potency [4] | Potency [10] | Potency [5] | Potency [6] | outcome [7]

C[N+](C)(C)CCCCCC[N+](C)(C)C
inactive: outcome [1] | Potency [2] | Potency [9] | Potency [4] | Potency [5]

CCN1CCC[C@H]1CNC(=O)c1cc(S(N)(=O)=O)ccc1OC
inactive: outcome [1] | Potency [2] | outcome [3] | outcome [8] | Potency [5] | outcome [7]

CCOC(C)(C)C
inactive: outcome [1] | Potency [2] | Potency [9] | Potency [4] | Potency [5] | Potency [6] | outcome [7]

CCCCCOC(=O)CCCCC
inactive: outcome [1] | Potency [2] | Potency [9] | Potency [4] | Potency [5] | Potency [6]

N[C@H]1CN(c2c(F)cc3c(=O)c(C(=O)O)cn(C4C[C@H]4F)c3c2Cl)CC12CC2 (stereo not given in full)
inactive: outcome [1] | Potency [2] | Potency [9] | Potency [4] | Potency [5] | Potency [6] | outcome [7]

N#Cc1ccc(C2CCCc3cncn32)cc1 (stereo not given)
inactive: outcome [1] | Potency [2] | Potency [9] | Potency [5] | Potency [6] | outcome [7]

CC/C=C\CC/C=C/CO
inactive: outcome [1] | Potency [2] | Potency [9] | Potency [4] | Potency [5]

CCOC(=O)c1c(C)n(C)c2ccc(O)cc12
inactive: outcome [1] | Potency [2] | Potency [9] | Potency [10] | Potency [5] | outcome [7]

CCCN1CCCC[C@H]1C(=O)Nc1c(C)cccc1C
inactive: outcome [1] | Potency [2] | Potency [9] | Potency [4] | Potency [5] | outcome [7]

CCCCCCCCCCCCN(CCCCCCCCCCCC)CCCCCCCCCCCC
inactive: outcome [1] | Potency [2] | Potency [9] | Potency [4] | Potency [5] | outcome [7]

CN(C(=O)c1c(O)c2ccccc2n(C)c1=O)c1ccccc1
inactive: outcome [1] | Potency [2] | Potency [9] | Potency [4] | Potency [5]

Cn1c(N)c(N=O)c(=O)n(C)c1=O
inactive: outcome [1] | Potency [2] | Potency [9] | Potency [4] | Potency [5]

CN1CCCC1
inactive: outcome [1] | Potency [2] | Potency [9] | Potency [5] | Potency [6] | outcome [7]

O=Cc1cccc([N+](=O)[O-])c1
inactive: outcome [1] | Potency [2] | Potency [9] | Potency [4] | Potency [5] | Potency [6] | outcome [7]

C=C(C)CS(=O)(=O)O
inactive: outcome [1] | Potency [2] | Potency [9] | Potency [10] | Potency [5] | Potency [6] | outcome [7]

CCc1nccnc1CC
inactive: activity change [1] 0.457% [at 18.9 µM] | Potency [2] | activity change, negative = cytotoxicity [9] 1.15% [at 19 µM] | activity change, negative = cytotoxicity [4] 3.58% [at 19 µM] | activity change, negative = cytotoxicity [5] 15.2% [at 19 µM] | activation [6] -0.0927% [at 19 µM] | cAMP activity change [7] -3.22% [at 18.9 µM]

CCCC(=O)O[C@]1(C(=O)CO)CC[C@H]2[C@@H]3CCC4=CC(=O)CC[C@]4(C)[C@H]3[C@@H](O)C[C@@]21C
inactive: outcome [1] | Potency [2] | Potency [9] | Potency [4] | Potency [5] | outcome [7]

O=C1CCCN1C1CCCCC1
inactive: outcome [1] | Potency [2] | Potency [9] | Potency [4] | Potency [5] | outcome [7]

Cc1sccc1Br
inactive: outcome [1] | Potency [2] | Potency [9] | Potency [4] | Potency [5]
